We go through 24 compounds from PubChem BioAssay AID1745849 (National Center for Advancing Translational Sciences (NCATS), 2022).

About 320 (15%) of roughly 2,100 compounds were called active. Not shown: some 52% with an inconclusive outcome. Some of the results follow. Unmarked numbers belong to inactive results. Calls come from the whole dose curve; as a rule, active = well fitted cell-killing curve with a large enough effect; inconclusive = small, poorly fitted or top-dose-only effect, or effect the other way; inactive = flat fitted curve, though single readings scatter.
% is set by controls: 0 for no effect and ±100 for the full control effect; potency is the fitted concentration of half-maximal effect.

The assay in a line: Viability Counterscreen for CMV-Luciferase Assay of Inhibitors of ATXN expression. Note: nearly all actives have a fitted effect of over 55% in size. The following applies: HEK-293 CMV-luciferase cells viability, protease fluorescence, 24 h; activity change, negative = cytotoxicity: at the top concentration. In a few lines: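 Dosing on CMV-luciferase HEK-293 cells for 24 hr, 37 °C. Luminescence read with SteadyGlo; cytotoxicity measured first as Gly-Phe-AFC protease fluorescence, 25 uM final substrate, 30 min.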
Take `Fc1ccc2[nH]c3c(N4CCSCC4)ncnc3c2c1`: the Potency was 17.8 µM (active).
In the case of `COc1ccc(-c2nnc(NC(=O)c3ccc(S(=O)(=O)N4COCC4(C)C)cc3)o2)cc1`, the “activity change, negative = cytotoxicity” value was -19.2%.
On to `Cn1nnnc1Sc1ncnc2scc(-c3cccs3)c12`, for which the Potency was 8.91 µM (active).
`O=C1CCCC(O)=C1C=NCc1ccccc1`: the “activity change, negative = cytotoxicity” value is 6.84%.
With `CCN(Cc1ccccc1)S(=O)(=O)c1ccc(C(=O)Nc2nnc(C3CC3)o2)cc1`, the “activity change, negative = cytotoxicity” value was -9.39%.
With `O=C1C=CCC(/C=C/c2ccccc2)O1` (centres undefined), the Potency was 31.6 µM (active).
In the case of `Cc1ccc(C)c(/C=C/C(=O)c2ccccc(=O)c2O)c1`, the Potency is 20 µM (active).
Take `Cc1ccc(C(C)C)c(OCc2ccc(C(=O)N/N=C/c3cccc(O)c3O)cc2)c1`: the Potency was 3.98 µM (active).
`CC(OC(=O)c1cc(Br)ccc1O)C(=O)Nc1ccc(S(=O)(=O)N2CCCC2)cc1` (centres undefined): the Potency is 28.2 µM (active).
On to `O=C(Oc1c(CN2CCOCC2)cc(Cl)c2cccnc12)c1ccccc1`, for which the “activity change, negative = cytotoxicity” value was -15.7%.
With `CCCC(=O)NC(c1ccco1)c1cc(Cl)c2cccnc2c1O` (centres undefined), the “activity change, negative = cytotoxicity” value was 9.21% [at 57.5 µM].
For `CNc1ccccc1C(=O)OC(C)C(=O)Nc1ccc(Cl)cn1` (centres undefined), the “activity change, negative = cytotoxicity” value was -0.359%.
For `O=C(CN1c2cccc3cccc(c23)S1(=O)=O)NCc1ccc(Cl)cc1`, the “activity change, negative = cytotoxicity” value is 1.66%.
For the compound `CCc1cc2c(=O)c(-c3cnn(-c4ccccc4)c3)coc2c(CN2CCOCC2)c1O`, the “activity change, negative = cytotoxicity” value is -15.4%.
Regarding `O=C(Nc1nc(-c2ccccn2)cs1)c1ccccc1-n1cnnn1`, the Potency is 7.94 µM (active).
On the same count and under the same terms, then `COc1ccc(CNc2ncnc3c2[nH]c2ccccc23)cc1`, with 14.1 µM (active).
`CC(C)C[C@H](N)c1cn([C@@H](CCCCN)C(=O)N2CCNCC2)nn1`: the “activity change, negative = cytotoxicity” value is 6.2%.
On to `CN(c1ccccc1)S(=O)(=O)c1ccc(C(=O)Nc2nnc(-c3ccc(F)cc3)o2)cc1`, for which the Potency is 14.1 µM (active).
Consider `O=C(Nc1ccc(N2CCN(C(=O)c3ccco3)CC2)c(Cl)c1)c1c(F)c(F)c(F)c(F)c1F`, for which the “activity change, negative = cytotoxicity” value was -27.5% [at 57.5 µM].
With `Cc1ccc(C(=O)N(C)CC(=O)Nc2ccc(Cl)c(C(F)(F)F)c2)cc1S(=O)(=O)N1CCCCC1`, the Potency is 20 µM (active).
Regarding `O=C(O)CSc1cc(NS(=O)(=O)c2cccc([N+](=O)[O-])c2)c2ccccc2c1O`, the “activity change, negative = cytotoxicity” value was -27.2%.
Take `CC1CC(C)CN(CCCNC(=O)c2cc3c(s2)-c2ccccc2OC3)C1` (centres undefined): the “activity change, negative = cytotoxicity” value was -13.8%.
On the same count and under the same terms, then `COc1cc(/C=C/c2ccc3cccc(O)c3n2)cc(OC)c1OC`, with -28.4% [at 57.5 µM]; and `Cc1ccc(-c2nc3ccc(Cl)cn3c2CC(C)(C)C)cc1`, with 17.4%.
